# Experimental data as given in PubChem BioAssay AID777 (Sanford-Burnham Center for Chemical Genomics, 2007).
# Among all 96,000 compounds or so, about 19,000 (20%) were called active. A selection follows. A number with no mark means an inactive call.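 The calls were made as follows: active = blocking of liver enzyme CYP2C9 beyond about 50% at 5 µM (limit read from the data); inactive = the rest.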
# Target: Cytochrome P450 2C9 (Homo sapiens) (UniProt P11712)
# Test: blockers of cytochrome P450 2C9 activity – biochemical, luminescence, ADME assay, primary screen (AID 777)
# Conditions: CYP2C9 Supersomes, luciferin-H conversion, at 5 µM, stronger effect = higher value
# Chain of Cytochrome P450 2C9 (Homo sapiens) (P11712 whole entry, looked up): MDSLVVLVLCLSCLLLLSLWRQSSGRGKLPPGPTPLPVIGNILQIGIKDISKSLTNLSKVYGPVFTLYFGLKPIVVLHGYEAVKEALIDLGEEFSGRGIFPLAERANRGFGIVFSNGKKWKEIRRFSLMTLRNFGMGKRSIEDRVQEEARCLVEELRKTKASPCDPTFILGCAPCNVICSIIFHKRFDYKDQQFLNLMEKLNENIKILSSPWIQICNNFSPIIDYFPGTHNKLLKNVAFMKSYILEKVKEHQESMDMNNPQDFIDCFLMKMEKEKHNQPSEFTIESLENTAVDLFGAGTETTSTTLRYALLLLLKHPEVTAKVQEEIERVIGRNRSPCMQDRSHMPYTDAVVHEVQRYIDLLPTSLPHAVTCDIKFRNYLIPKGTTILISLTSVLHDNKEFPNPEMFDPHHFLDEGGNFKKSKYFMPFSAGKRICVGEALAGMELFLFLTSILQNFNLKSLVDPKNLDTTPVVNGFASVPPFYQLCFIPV
row,Compound,inhibition
1,CCOC(=O)CN(C(=O)CN1CCOCC1)c1ccc(Br)cc1,5.6%
2,O=C(CCCn1c(SCC(=O)c2ccccc2)nc2ccccc2c1=O)NCC1CCCO1 (centres undefined),91.9% (active)
3,Cc1nc2ccccc2c(-c2ccccc2)c1C(=O)c1ccccc1,19.7%
4,O=C(Nc1ccc2nc3n(c(=O)c2c1)CCCCC3)c1ccccc1Cl,41.7%
5,CCOc1ccc(OCC)c(NC(=O)CN(C)S(=O)(=O)c2cccc3nsnc23)c1,-23.4%
6,Cc1ncc(CC(=O)n2cc(C(=O)c3cc(Cl)ccc3O)cn2)s1,81.1% (active)
7,Cc1cccc(N2CCN(S(=O)(=O)c3ccc4[nH]c(=O)c(=O)[nH]c4c3)CC2C)c1 (centres undefined),52.5% (active)
8,O=C(c1ccco1)N1CCN(C(=O)C2CC(c3ccc(Cl)c(Cl)c3)=NO2)CC1 (centres undefined),43.9%
9,COc1ccc(-c2nc(SCC(=O)N3CCOCC3)n[nH]2)cc1,-9.6%
10,O=C(CSCc1ccccc1)N1CCc2ccccc21,-12.4%
11,Cn1c(SCC(=O)Nc2cccc(O)c2)nnc1-c1ccc(S(=O)(=O)N2CCOCC2)cc1,7.5%
12,O=C(Cc1ccc(-n2c(=O)c3sccc3n(Cc3ccc(F)cc3)c2=O)cc1)NCc1ccco1,69.5% (active)
13,N#CCSc1nc2c(c(=O)n1Cc1ccccc1)C1(CCCC1)Cc1ccccc1-2,36.9%
14,Cc1ccc(-c2noc(CSc3nnc(-c4cccs4)n3C)n2)cc1,13%
15,COc1ccc(C2CC(=O)Nc3cc(C)c(C)cc32)c(OC)c1OC (centres undefined),57% (active)
16,COC(=O)[C@@H](NC(=O)Nc1cc(Cl)ccc1C)C(C)C,10%
17,Cc1ccc(S(=O)(=O)n2cnc3ccccc32)c(C)c1,-7.6%
18,Cc1ccccc1OCC(=O)Nc1ccc(N2CCN(C(=O)C(C)C)CC2)c(Cl)c1,68.8% (active)
19,COc1cccc(OC)c1C(=O)Nc1nnc(C(C)C)s1,20.1%
20,CCc1ccc2c(c1)cc(CN(C(=S)Nc1ccccc1Cl)C1CC1)c1nnnn12,-11.3%
21,COc1ccc(N2C(=O)C3CCCN3C2c2cccc(OC)c2)cc1 (centres undefined),16.3%
22,COCc1cc(=O)[nH]c2cc(NC(=O)C(F)(F)F)c(C)cc12,13.9%
23,CC(=O)N(CN1C(=O)C2CC=CCC2C1=O)c1cccc(Cl)c1 (centres undefined),12.2%
24,CSc1ccc(S(=O)(=O)NC2CCCCC2)cc1,17.8%
25,COC(=O)c1cc(NC(=O)CN2CCC(C(N)=O)(N3CCCCC3)CC2)cc(C(=O)OC)c1,13.2%

row,Compound,inhibition
1,CCn1c(SCCC(C)C)nnc1-c1c[nH]c2ccccc12,1.7%
2,Cc1cccc(NC(=O)COc2ccccc2C)n1,19.4%
3,COC(=O)c1ccccc1Oc1c(F)c(F)nc(N2CCOCC2)c1F,45.2%
4,CC(C)n1c(C(O)c2ccccc2)nc2ccccc21 (centres undefined),-0.4%
5,CCOc1ccc(CN(Cc2ccco2)C(c2cccs2)c2nnnn2C(C)(C)C)cc1 (centres undefined),77.2% (active)
6,Cc1ccc(-n2nc3c(c2NC(=O)CCC2CCCCC2)CS(=O)C3)cc1 (centres undefined),12%
7,Cn1nnc2cc(C(=O)NCCC3=CCCCC3)ccc21,-22.1%
8,ONC(=Nc1ccc(Cl)cc1)c1ccccc1Cl,40.4%
9,CSCc1cc(N2CCOCC2)nc(SCc2ccc(Cl)cc2Cl)n1,57.5% (active)
10,O=C(Nc1nnc(SCc2c(Cl)cccc2Cl)s1)C1CCCO1 (centres undefined),-65.7%
11,Cc1ccc(-c2n[nH]c(=S)n2/N=C/c2cc3c(cc2[N+](=O)[O-])OCO3)cc1,18%
12,O=C(c1ccco1)N1CCN=C1SCc1cccc(Cl)c1,34.4%
13,Cc1cc(N2C(=O)C(=O)/C(=C(/O)c3ccc(Cl)cc3)C2c2cccc(Br)c2)no1 (centres undefined),61.1% (active)
14,CC(C)c1ccc(NC(=O)NC2CCCCC2)cc1,-33.8%
15,CCCCn1nc(C(=O)N2CCc3ccccc32)c2ccccc2c1=O,41%
16,CCOC(=O)CSc1nnc(CNC(=O)c2cccs2)n1-c1cc(OC)ccc1OC,31.7%
17,COc1ccc(O)c(C(=O)c2cnc3onc(C(C)C)c3c2)c1,96.6% (active)
18,O=S(=O)(c1cccc(-c2nnc(SC(F)F)n2-c2ccccc2)c1)N1CCCCC1,21.2%
19,Cn1c(=O)cc(OCCCC(=O)N2CCN(Cc3ccc4c(c3)OCO4)CC2)c2ccccc21,9.3%
20,O=C(CSC1=Nc2ccccc2C2=NC(CC(=O)NCc3ccco3)C(=O)N12)NCc1ccco1 (centres undefined),65.1% (active)
21,Cc1ccc(S(=O)(=O)/N=C(\CN2CCOCC2)N2CCOCC2)cc1,7.1%
22,Cc1cc(Nc2ccccc2)n(CCC#N)n1,-12.2%
23,O=C(CS(=O)(=O)c1cn(Cc2ccc(Cl)cc2)c2ccccc12)N1CCOCC1,41%
24,COc1ccccc1C1/C(=C(/O)c2ccc(OC(C)C)cc2)C(=O)C(=O)N1c1cc(C)on1 (centres undefined),-0.1%
